The record followed here is PubChem BioAssay (NCATS).

Results filed as inconclusive are left out. Calls of active or inactive are those of the source. The call rests on the fitted dose curve; in most records, active means well fitted inhibition curve with a large enough effect; inconclusive means small, poorly fitted or top-dose-only effect; inactive means flat fitted curve, though single readings scatter.
Further: nearly all actives have a fitted effect of over 60% in size.
On the % scale 0 is the no-effect control and ±100 the full control effect; potency means the concentration at half of the fitted maximal effect.

For one assay, the system named is NIH3T3. Put plainly: Cytotoxic Profiling of Annotated Libraries Using Quantitative High-Throughput Screening (AID 1296008). As to conditions: Five cell lines viability, CellTiter-Glo ATP luminescence, 48-72 h; max response: hits give low values. The essentials:
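Cells exposed to compounds for 48 or 72 hr at 37 degrees Celsius. Viability read as ATP-coupled luminescence with CellTiter-Glo after 10 min at room temperature.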
(In general: In ATP-based viability assays light output follows the ATP content of the culture.)
On to `COC(=O)c1nc(Cl)c(Cl)nc1N`, for which the Potency is 10.6 µM (active).

With `O=C(O)Cc1ccc2c(c1)C(=O)c1ccccc1CO2`, the call was inactive. In the case of `CN(C)[C@@H]1C(=O)C(C(=O)NCN2CCCC2)=C(O)[C@@]2(O)C(=O)C3=C(O)c4c(O)cccc4[C@@](C)(O)C3C[C@@H]12` (stereo partly drawn), the max response was 1.26% (inactive).

Regarding `O=C(O)Cc1ccc(-c2ccccc2)cc1`, the max response is -5.58% (inactive).

For the molecule `CNC(=O)c1c(I)c(NC(=O)CCCCC(=O)Nc2c(I)c(C(=O)O)c(I)c(C(=O)NC)c2I)c(I)c(C(=O)O)c1I`, the max response was -3.88% (inactive).

As to `COc1cccc2c1C(=O)c1c(O)c3c(c(O)c1C2=O)C[C@@](O)(C(=O)CO)C[C@@H]3O[C@H]1C[C@H](N)[C@H](O[C@@H]2CCCCO2)[C@H](C)O1`, the Potency was 0.188 µM (active). On the same count and under the same terms, in the case of `N=C1N=C(N)c2cc3ccccc3cc21` it was 10.9 µM (active).

With `O=C(CCN1CCN(CCO)CC1)N1c2ccccc2Sc2ccc(C(F)(F)F)cc21`, the max response was 1.15% (inactive). Consider `CC(C)(C)c1nnc(NS(=O)(=O)c2ccc(N)cc2)s1`, for which the max response is -3.74% (inactive). Take `CN(CCCOc1ccc(Cc2ccccc2)cc1)CCC(=O)O`: the call was inactive.

Take `COC(=O)C1=C(C)NC(C)=C(C(=O)OCC(C)=O)C1c1ccccc1[N+](=O)[O-]` (stereo not drawn): the max response is -4.97% (inactive). On the same count and under the same terms, the same measure for `CCCCCCCCCCCCOCCO`: 1.59% (inactive); for `C#C[C@]1(O)CC[C@H]2[C@@H]3CCc4cc(O)ccc4[C@H]3CC[C@@]21C`: -26.3% (inactive). On to `CCCCCCCCCCCCCCCC(=O)OC(C)C`, for which the molecule was called inactive. In the case of `COC(=O)C1=C(C)NC(C)=C(C(=O)OCC(C)C)C1c1ccccc1[N+](=O)[O-]` (stereo not drawn), the max response was -5.79% (inactive). Take `O=C1CN(/N=C/c2ccc([N+](=O)[O-])o2)C(=O)N1`: the outcome was inactive. For the molecule `CCCSc1ccc2nc(NC(=O)OC)[nH]c2c1`, the Potency is 1.88 µM (active). In the case of `CCNC(=O)[C@H]1O[C@@H](n2cnc3c(N)nc(NCCc4ccc(CCC(=O)O)cc4)nc32)[C@H](O)[C@@H]1O`, the max response is -6.33% (inactive).

`COc1ccnc2c1CCCCC2S(=O)c1nc2ccccc2[nH]1` (stereo not drawn): the max response is -4.2% (inactive). Regarding `CCCCC1C(=O)N(c2ccccc2)N(c2ccc(O)cc2)C1=O` (stereo not drawn), the Potency was 15 µM (active). On to `O=c1[nH]c2ccccc2n1CCCN1CCN(C(c2ccccc2)c2ccccc2)CC1`, for which the max response was -21.6% (inactive). Still for that read-out and setting: in the case of `Cc1c(N)c(=O)n(-c2ccccc2)n1C` it was -4.09% (inactive); in that of `O=C(OCc1ccccc1)c1ccccc1`, 0.848% (inactive). For the molecule `[O-][n+]1ccccc1SSc1cccc[n+]1[O-]`, the Potency was 0.164 µM (active). As for `O=C(O)c1ccccc1Nc1cccc(C(F)(F)F)c1`, the max response was -2.26% (inactive). As for `CCCCCCCC/C=C/C(=O)O`, the max response is 2.83% (inactive).

As for `CC(=O)c1ccc(OCC(=O)N2CCCCC2)cc1`, the molecule was called inactive. Same read-out and setting: in the case of `Nc1ccc(C(=O)O)c(O)c1` it was “inactive”. Consider `Cc1nc2ccccc2n1Cc1ccc(Cl)cc1`, for which the max response was -22.4% (inactive). With `COc1cc(/C=C/C(=O)N2CCN(CC(=O)N3CCCC3)CC2)cc(OC)c1OC`, the result was inactive.

For the molecule `CC1(C)[C@@H](O)CC[C@]2(C)[C@H]3C(=O)C=C4[C@@H]5C[C@@](C)(C(=O)O)CC[C@]5(C)CC[C@@]4(C)[C@]3(C)CC[C@@H]12`, the max response is -0.299% (inactive).

Another assay concerns HACAT. Briefly: qHTS assay to identify novel small-molecules to repurpose for Merkel cell carcinoma treatment (AID 1296009). As to conditions: MCC and control cell lines, CellTiter-Glo viability, 72 h; at 44.8 µM (top of the series) unless noted. The essentials:
(§1)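 Cells were treated for 72 hr at 37 degree celsius with compounds in 8- or 11-point dose response. Viability was read by CellTiter-Glo luminescence, normalized to no-cell (cytotoxicity) and DMSO controls.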
For orientation: qHTS replaces the single test concentration by a dilution series.
Take `CC(C)(C)c1nnc(NS(=O)(=O)c2ccc(N)cc2)s1`: the molecule was classed as inactive. Turning to `COC(=O)C1=C(C)NC(C)=C(C(=O)OCC(C)=O)C1c1ccccc1[N+](=O)[O-]` (stereo not drawn), the outcome was inactive. On the same count and under the same terms, in the case of `COc1ccnc2c1CCCCC2S(=O)c1nc2ccccc2[nH]1` (stereo not drawn) it was “inactive”; in that of `Cc1c(N)c(=O)n(-c2ccccc2)n1C`, “inactive”; in that of `CC1(C)S[C@@H]2[C@H](NC(=O)[C@H](N)c3ccccc3)C(=O)N2[C@H]1C(=O)O`, “inactive”.

Take `CC(C(=O)O)c1ccc(C(=O)c2ccccc2)s1` (stereo not drawn): the call was inactive.

Take `CCCCCCCC/C=C/C(=O)O`: the molecule was classed as inactive. Take `Nc1ccc(C(=O)O)c(O)c1`: the result was inactive.

As for `COc1cc(/C=C/C(=O)N2CCN(CC(=O)N3CCCC3)CC2)cc(OC)c1OC`, the result was inactive. On the same count and under the same terms, the same measure for `Nc1ccc(O)c([N+](=O)[O-])c1`: “inactive [at 92 µM]”; for `COC(=O)Nc1nc2ccc(C(=O)C3CC3)cc2[nH]1`: “inactive”; for `O=Cc1ccc(O)c(O)c1O`: “inactive”.

A further assay deals with HEK293T. Described as above. As to conditions: MCC and control cell lines, CellTiter-Glo viability, 72 h; at 44.8 µM (top of the series) unless noted. In outline:
as §1
On to `COC(=O)C1=C(C)NC(C)=C(C(=O)OCC(C)=O)C1c1ccccc1[N+](=O)[O-]` (stereo not drawn), for which the molecule was called inactive. On the same count and under the same terms, in the case of `CCNC(=O)[C@H]1O[C@@H](n2cnc3c(N)nc(NCCc4ccc(CCC(=O)O)cc4)nc32)[C@H](O)[C@@H]1O` it was “inactive”; in that of `CC1(C)[C@@H](O)CC[C@]2(C)[C@H]3C(=O)C=C4[C@@H]5C[C@@](C)(C(=O)O)CC[C@]5(C)CC[C@@]4(C)[C@]3(C)CC[C@@H]12`, “inactive”.

The test system of a further assay is MCC-13. Described as above. As to conditions: MCC and control cell lines, CellTiter-Glo viability, 72 h; series mostly up to 46 µM; activity change, negative = cytotoxicity: at the top concentration; outcome: at the top concentration. The essentials:
as §1
Regarding `COC(=O)c1nc(Cl)c(Cl)nc1N`, the Potency is 0.944 µM (active). On to `O=C(O)Cc1ccc2c(c1)C(=O)c1ccccc1CO2`, for which the “activity change, negative = cytotoxicity” value was 17.1% (inactive). Same read-out and setting: the same measure for `O=C(O)/C=C\C(=O)O`: 16% (inactive); for `CN(C)[C@@H]1C(=O)C(C(=O)NCN2CCCC2)=C(O)[C@@]2(O)C(=O)C3=C(O)c4c(O)cccc4[C@@](C)(O)C3C[C@@H]12` (stereo partly drawn): 3.98% (inactive); for `Cc1[nH]cnc1CN1CCc2c(c3ccccc3n2C)C1=O`: -4.17% (inactive). Regarding `O=C(O)Cc1ccc(-c2ccccc2)cc1`, the “activity change, negative = cytotoxicity” value is 10.3% (inactive).

In the case of `CNC(=O)c1c(I)c(NC(=O)CCCCC(=O)Nc2c(I)c(C(=O)O)c(I)c(C(=O)NC)c2I)c(I)c(C(=O)O)c1I`, the “activity change, negative = cytotoxicity” value was -0.955% (inactive).

Consider `COc1cccc2c1C(=O)c1c(O)c3c(c(O)c1C2=O)C[C@@](O)(C(=O)CO)C[C@@H]3O[C@H]1C[C@H](N)[C@H](O[C@@H]2CCCCO2)[C@H](C)O1`, for which the Potency is 3.76 µM (active).

With `N=C1N=C(N)c2cc3ccccc3cc21`, the Potency is 43.3 µM (active). In the case of `Nc1ccc([N+](=O)[O-])cc1O`, the “activity change, negative = cytotoxicity” value is -13.2% [at 92.7 µM] (inactive). On the same count and under the same terms, the same measure for `O=C(CCN1CCN(CCO)CC1)N1c2ccccc2Sc2ccc(C(F)(F)F)cc21`: 4.45% (inactive). On the same count and under the same terms, in the case of `CC(C)(C)c1nnc(NS(=O)(=O)c2ccc(N)cc2)s1` it was 13.5% (inactive).

Turning to `CCCCCCCCCCCCOCCO`, the “activity change, negative = cytotoxicity” value was 7.04% (inactive).

For `CCCCCCCCCCCCCCCC(=O)OC(C)C`, the “activity change, negative = cytotoxicity” value was 7.29% (inactive). Same read-out and setting: the same measure for `Oc1c(Br)cc(Br)c2cccnc12`: -25.5% (inactive).

As to `CCCSc1ccc2nc(NC(=O)OC)[nH]c2c1`, the Potency was 1.68 µM (active). Turning to `COc1ccnc2c1CCCCC2S(=O)c1nc2ccccc2[nH]1` (stereo not drawn), the “activity change, negative = cytotoxicity” value was -4.36% (inactive). In the case of `CCCCC1C(=O)N(c2ccccc2)N(c2ccc(O)cc2)C1=O` (stereo not drawn), the Potency is 9.44 µM (active). Turning to `O=c1[nH]c2ccccc2n1CCCN1CCN(C(c2ccccc2)c2ccccc2)CC1`, the “activity change, negative = cytotoxicity” value was -32.9% (inactive). Regarding `Cc1c(N)c(=O)n(-c2ccccc2)n1C`, the “activity change, negative = cytotoxicity” value is -8.49% (inactive). Still for that read-out and setting: the same measure for `O=C(OCc1ccccc1)c1ccccc1`: 13.8% (inactive). On to `[O-][n+]1ccccc1SSc1cccc[n+]1[O-]`, for which the Potency was 0.326 µM (active). For `O=C(O)c1ccccc1Nc1cccc(C(F)(F)F)c1`, the “activity change, negative = cytotoxicity” value is 5.2% (inactive). Still for that read-out and setting: the same measure for `CC1(C)S[C@@H]2[C@H](NC(=O)[C@H](N)c3ccccc3)C(=O)N2[C@H]1C(=O)O`: 12% (inactive). For `CC(C(=O)O)c1ccc(C(=O)c2ccccc2)s1` (stereo not drawn), the outcome was inactive. Regarding `CCCCCCCC/C=C/C(=O)O`, the “activity change, negative = cytotoxicity” value was 3.74% (inactive). Still for that read-out and setting: in the case of `CC(=O)c1ccc(OCC(=O)N2CCCCC2)cc1` it was -2.87% (inactive). Still for that read-out and setting: the same measure for `Nc1ccc(C(=O)O)c(O)c1`: 5.08% (inactive); for `Cc1nc2ccccc2n1Cc1ccc(Cl)cc1`: -10.7% (inactive). On the same count and under the same terms, in the case of `Nc1ccc(O)c([N+](=O)[O-])c1` it was -16.3% [at 92.7 µM] (inactive). With `COC(=O)Nc1nc2ccc(C(=O)C3CC3)cc2[nH]1`, the Potency is 7.5 µM (active). As to `O=Cc1ccc(O)c(O)c1O`, the “activity change, negative = cytotoxicity” value is -2.44% (inactive).
